Assay in all cases: NCI-60 one-dose screen, 48 h (100 = growth as untreated, 0 = no growth, -100 = all killed)
Common to all, as to settings: 10 µM

Assay [1] has as its system HCT-15 colon.
Assay [2] deals with HT29 colon.
The subject of assay [3] is SNB-75 CNS.
In assay [4] the test system is SNB-19 CNS.
Assay [5] concerns U251 CNS.
Assay [6] deals with PC-3 prostate.
For assay [7], the system named is SK-MEL-5 melanoma.
For assay [8], the system named is UACC-62 melanoma.
In assay [9] the test system is LOX IMVI melanoma.
In assay [10] the test system is SK-MEL-28 melanoma.
The test system of assay [11] is SK-MEL-2 melanoma.
Assay [12] deals with SN12C renal.
In assay [13] the test system is UO-31 renal.
The subject of assay [14] is TK-10 renal.
The test system of assay [15] is ACHN renal.
The subject of assay [16] is CAKI-1 renal.
Assay [17] relates to A498 renal.
For assay [18], the system named is CCRF-CEM leukemia.
Assay [19] concerns MOLT-4 leukemia.

SMILES strings stand for the structures. This is part of a sample that, as a whole, favours compounds with a hit. Of some 83,000 tested, about 20% had one in any assay.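 Values shown are percent growth following 48 h exposure of cells in 96-well plates to a single concentration of compound; below 10 was considered active.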 A number with no mark means an inactive call. The source made the active and inactive calls.

Regarding `CS(=O)(=O)Nc1ccc(Nc2c3ccccc3nc3cc(Cl)ccc23)cc1`, the growth in assay [1] was 39.6%; in [2] it was 22.4%; in assay [3], 30.9%; in [4], 44.7%; in [5], 19.9%; in assay [6], 33.8%. The growth is 18.6% in [7]; 36.8% in assay [8]; 19.5% in [9]; 72.6% in assay [10]; 74.1% in assay [11]; 13.9% in assay [12]. The growth is 0.84% (active) in [13]; 55% in [14]; 9.36% (active) in assay [15]; 6.38% (active) in assay [16]; 48.5% in [17]; 7.94% (active) in assay [18]. In addition, the growth in assay [19] was -5.91% (active).
For the compound `COc1ccc(/C=C2\CCC3C(CCCC34OCCO4)C2=O)cc1` (stereo unspecified), the growth in assay [1] is 66.2%; in [2] it was 80.1%; in assay [3], 105%; in [4], 90.1%; in [5], 99.2%; in [6], 86.4%. Also, the growth in assay [7] is 87.3%; in assay [8], 81%; in assay [9] it was 80.8%; in assay [10], 95.1%; in assay [11], 88.4%; in [12], 96.8%. The growth in [13] was 80.5%; in assay [14] it was 95.3%; in [15], 93.6%; in assay [16], 80.2%; in assay [17] it was 106%; in [18], 79.1%. Also, the growth in assay [19] was 78.2%.
Regarding `CC1(CO)CCCC12OCCO2` (stereo unspecified), the growth is 101% in assay [1]; 98.6% in [2]; 97.2% in [3]; 105% in [4]; 102% in assay [5]; 103% in assay [6]. Besides, the growth in assay [7] is 100%; in assay [8], 100%; in assay [9] it was 104%; in [10], 108%; in assay [11] it was 95.2%; in [12] it was 100%. The growth in assay [13] was 93.7%; in assay [14], 107%; in [15] it was 102%; in assay [16] it was 101%; in [17] it was 94.1%; in assay [18], 97.3%. For the same compound, the growth in assay [19] was 107%.
As to `COc1ccc(Nc2nc(NCc3ccccc3)c3ccccc3n2)cc1`, the growth was 72.4% in assay [1]; 49% in [2]; -33% (active) in assay [3]; 14.4% in assay [4]; 32.9% in [5]; 57.3% in [6]. In addition, the growth in [7] was 63.9%; in assay [8] it was 65.3%; in assay [9], 46.8%; in [10], 67.7%; in assay [11] it was 63.4%; in assay [12], 69.5%. Also, the growth in assay [13] was 58.9%; in assay [14] it was 40.6%; in assay [15], 15.6%; in assay [16], 35.7%; in assay [18] it was 68.4%; in [19] it was 81.8%.
For `CC1=CSC2=NC(c3ccc(Cl)c(Cl)c3)=CC(c3ccc(Cl)cc3)N12` (stereo unspecified), the growth is 66.9% in assay [1]; 101% in assay [2]; -21.8% (active) in [3]; 38.5% in [4]; 34.8% in [5]; 45.4% in [6]. The growth in assay [7] was 13.6%; in [8], 10.6%; in assay [9], -82.4% (active); in assay [10], 37.4%; in [11], -14.1% (active); in assay [12], 13.7%. The growth in [13] was 7.9% (active); in [14] it was 18.6%; in [15], 13.5%; in assay [16], 5.28% (active); in assay [17], -12% (active); in assay [18], 31.9%. Also, in assay [19], the growth was 35.2%.
`CC(C)=C1CCC(C)C/C1=N\N=C(N)N` (stereo unspecified): the growth in assay [1] is 99.7%; in assay [2], 102%; in assay [3], 97.7%; in assay [4] it was 97.5%; in assay [5] it was 96.5%; in assay [6], 87.9%. The growth in assay [7] was 98.6%; in assay [8] it was 103%; in assay [9], 93.9%; in [10], 109%; in [11] it was 102%; in assay [12] it was 103%. Also, the growth in assay [13] was 81.3%; in [14] it was 98.3%; in assay [15], 105%; in [16], 93.3%; in assay [17], 88.6%; in assay [18], 86.9%. Besides, the growth in assay [19] was 98.8%.
`N=C(N)c1ccc(-c2ccc(-c3cccs3)s2)nc1`: the growth in [1] is 12.2%; in assay [2] it was -20.1% (active); in assay [3], 41.3%; in assay [4], 87.8%; in [5], 28%; in assay [6] it was 43.7%. In addition, the growth in [7] was 68.6%; in assay [8] it was 86.8%; in assay [9], 10.5%; in [10] it was 83.7%; in assay [11], 97.8%; in assay [12] it was 60.9%. Further, the growth was 2.6% (active) in assay [13]; 47.3% in assay [14]; 56.7% in [15]; 34.2% in assay [16]; -25.6% (active) in assay [17]; 31.6% in assay [18]. In assay [19], the growth is 17.3%.
For the compound `CCCOCC(O)CNCCN` (stereo unspecified), the growth in assay [1] was 98.2%; in [2] it was 102%; in [3], 93.4%; in assay [4], 102%; in assay [5] it was 95.5%; in assay [6] it was 83.4%. For the same compound, the growth in [7] is 106%; in [8] it was 101%; in assay [9] it was 104%; in assay [10], 110%; in assay [11], 116%; in assay [12], 92.8%. Also, the growth was 87.8% in [13]; 102% in [14]; 95.4% in [15]; 92.5% in assay [16]; 89% in assay [17]; 97.6% in assay [18]. In assay [19], the growth was 115%.

The values are drawn from PubChem BioAssay (NCI).
